The results in this text go back to PubChem BioAssay (NCI).

Some test systems named below: DU-145 prostate; K-562 leukemia; MALME-3M melanoma; MDA-MB-231 breast; RXF 393 renal; SF-268 CNS; SF-295 CNS; SF-539 CNS; UACC-257 melanoma; M14 melanoma; HCT-15 colon; HT29 colon; SNB-75 CNS; SNB-19 CNS; U251 CNS; PC-3 prostate; SK-MEL-5 melanoma; LOX IMVI melanoma; UACC-62 melanoma; SK-MEL-28 melanoma.
What all share (experiment): NCI-60 one-dose screen, 48 h (100 = growth as untreated, 0 = no growth, -100 = all killed)
Details in all cases: 10 µM unless noted

The panel holds about 83,000 compounds, 20% with a hit somewhere; the sample as a whole holds those more often.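 The test compound was applied at a single concentration to cells in 96-well plates for 48 hours, and percent growth was recorded.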 A number with no mark means an inactive call. Calls of active or inactive are those of the source. The calls were made as follows: active = growth percent below 10; inactive = the rest.

As to `c1cc(OCCN2CCCCC2)cc(-c2n[nH]c3ccc(-c4ncn[nH]4)cc23)c1`, the growth was 62.4% in the assay with DU-145 prostate; 36.9% with K-562 leukemia; 13.5% in the assay with MALME-3M melanoma; 54.7% in the assay on MDA-MB-231 breast; 90.3% in the assay with RXF 393 renal; 77.8% in the assay with SF-268 CNS. For the same molecule, the growth in the assay on SF-295 CNS is 92.3%; with SF-539 CNS, 49.4%; with UACC-257 melanoma it was 70.8%; in the assay on M14 melanoma it was 22.9%; in the assay on HCT-15 colon it was 79.7%; in the assay with HT29 colon, 21%. Also, the growth in the assay with SNB-75 CNS is 46.1%; in the assay with SNB-19 CNS, 86.2%; with U251 CNS, 84%; in the assay on PC-3 prostate, 86.9%; in the assay on SK-MEL-5 melanoma it was 43.4%; in the assay on LOX IMVI melanoma, 30.8%.

As to `CC[C@@H]1C(=O)N(C)c2cnc(Nc3ccc(C(=O)NC4CCN(C)CC4)cc3OC)nc2N1C1CCCC1`, the growth is 9.68% (active) in the assay with DU-145 prostate; 0.167% (active) in the assay on K-562 leukemia; -15.9% (active) with MALME-3M melanoma; 17% with MDA-MB-231 breast; -3.01% (active) in the assay on RXF 393 renal; 15.5% with SF-268 CNS. The growth with SF-295 CNS was 11%; with SF-539 CNS, -82.4% (active); in the assay on UACC-257 melanoma it was -9.29% (active); in the assay on M14 melanoma it was -25.9% (active); with HCT-15 colon, 4.6% (active); in the assay with HT29 colon it was -3.91% (active). Also, the growth with SNB-75 CNS was -0.626% (active); with SNB-19 CNS it was 31.3%; in the assay with U251 CNS, 12.7%; in the assay on PC-3 prostate, 28%; in the assay on SK-MEL-5 melanoma, -80.6% (active); in the assay on UACC-62 melanoma it was 11.6%. For the same molecule, the growth in the assay with SK-MEL-28 melanoma is 34.4%.

Turning to `C[C@@H](N)c1ccc(C(=O)Nc2ccnc3[nH]ccc23)cc1`, the growth with DU-145 prostate was 52.3%; in the assay on K-562 leukemia it was 63.7%; in the assay with MALME-3M melanoma it was 75.1%; with MDA-MB-231 breast, 50%; in the assay with RXF 393 renal, -18% (active); with SF-268 CNS, 50.6%. The growth in the assay with SF-295 CNS was 61.5%; in the assay with SF-539 CNS, 11.1%; in the assay with UACC-257 melanoma it was 68.9%; in the assay on M14 melanoma, 64.9%; in the assay on HCT-15 colon, 68.3%; in the assay on HT29 colon, 32%. Also, the growth in the assay on SNB-75 CNS is 6.4% (active); in the assay with SNB-19 CNS, 60.7%; with U251 CNS it was 46.7%; in the assay with PC-3 prostate, 44.9%; with SK-MEL-5 melanoma, 67.8%; in the assay with UACC-62 melanoma, 82.1%. For the same molecule, the growth in the assay on SK-MEL-28 melanoma was 63%.

Turning to `CC/C(=C(\c1ccc(OCCN2CCCCCCC2)cc1)c1ccc(OC(=O)C2CCCCC2)cc1)c1ccc(Cl)cc1`, the growth in the assay on DU-145 prostate is 108%; in the assay on K-562 leukemia it was 84.8%; with MALME-3M melanoma it was 94.1%; in the assay with MDA-MB-231 breast, 93.3%; with RXF 393 renal, 110%; in the assay with SF-268 CNS it was 94.7%. Also, the growth was 104% in the assay with SF-295 CNS; 102% with SF-539 CNS; 87.3% with UACC-257 melanoma; 91.1% in the assay with M14 melanoma; 94.3% in the assay with HCT-15 colon; 86.9% with HT29 colon. Further, the growth was 99.7% in the assay on SNB-75 CNS; 110% in the assay with SNB-19 CNS; 98.9% in the assay on U251 CNS; 91.4% in the assay on PC-3 prostate; 102% in the assay on SK-MEL-5 melanoma; 102% in the assay on LOX IMVI melanoma. Moreover, the growth in the assay with SK-MEL-28 melanoma was 96.3%.

With `O=C1C=CC2(NN=C(c3ccccc3)N2c2cccc(Cl)c2)c2cccc(O)c21` (configuration not stated), the growth with DU-145 prostate is 95.9%; with K-562 leukemia, 23%; in the assay with MALME-3M melanoma it was 38.7%; with MDA-MB-231 breast, 68.6%; in the assay with RXF 393 renal, 118%; in the assay on SF-268 CNS, 72.4%. Besides, the growth was 40.8% with SF-295 CNS; 33.9% in the assay with SF-539 CNS; 30.8% with UACC-257 melanoma; 53.2% in the assay on M14 melanoma; 23.8% in the assay with HCT-15 colon; 79.3% with HT29 colon. Besides, the growth with SNB-75 CNS was 57.5%; in the assay on SNB-19 CNS it was 43.9%; in the assay with U251 CNS it was 24.1%; in the assay with PC-3 prostate, 32.7%; with SK-MEL-5 melanoma, -54.6% (active); in the assay with UACC-62 melanoma, 3.48% (active). Also, the growth in the assay on SK-MEL-28 melanoma was 35.8%.

As to `COc1cc2nc(Nc3cccc(Cl)c3)nc(N)c2cc1OC`, the growth in the assay with DU-145 prostate was 32.3%; in the assay on K-562 leukemia, 24%; with MALME-3M melanoma, 107%; with MDA-MB-231 breast, 60.3%; in the assay with RXF 393 renal it was 45.4%; with SF-268 CNS, 77.1%. Besides, the growth with SF-295 CNS is 108%; in the assay with SF-539 CNS it was 90.3%; in the assay on UACC-257 melanoma, 90.3%; in the assay with M14 melanoma, 78.4%; with HCT-15 colon, 6.41% (active); in the assay with HT29 colon, 6.72% (active). The growth in the assay with SNB-75 CNS is 94.5%; in the assay with SNB-19 CNS it was 106%; with U251 CNS, 66.4%; in the assay on PC-3 prostate, 53.9%; in the assay with SK-MEL-5 melanoma, 64.5%; in the assay on LOX IMVI melanoma it was 59.8%. The growth in the assay with SK-MEL-28 melanoma is 83.8%.

As for `CCN(CC)CCNC(=O)c1c(C)[nH]c(/C=C2\C(=O)Nc3ccc(F)cc32)c1C`, the growth in the assay with DU-145 prostate was 33.2%; with K-562 leukemia it was -22.3% (active); in the assay with MALME-3M melanoma, -82.6% (active); with MDA-MB-231 breast it was 0.117% (active); with RXF 393 renal, -71.4% (active); in the assay on SF-268 CNS it was 39.6%. The growth in the assay with SF-295 CNS was 67.3%; in the assay with SF-539 CNS, -88.8% (active); in the assay with UACC-257 melanoma, -40.4% (active); in the assay with M14 melanoma, -77% (active); in the assay with HCT-15 colon it was 11%; with HT29 colon it was -53.9% (active). Further, the growth in the assay with SNB-75 CNS is 18.2%; in the assay on SNB-19 CNS, 9.51% (active); in the assay on U251 CNS, -79.3% (active); in the assay on PC-3 prostate, 21.6%; in the assay with SK-MEL-5 melanoma it was -98% (active); with UACC-62 melanoma, -63.6% (active). The values for the growth in the assay on LOX IMVI melanoma and in the assay on SK-MEL-28 melanoma were -81.9% (active) and -69.1% (active), respectively.

As to `C[C@@H]1COCCN1c1cc(C2([S@](C)(=N)=O)CC2)nc(-c2ccnc3[nH]ccc23)n1`, the growth is 17.5% with DU-145 prostate; 10.8% in the assay on K-562 leukemia; 43.1% in the assay with MALME-3M melanoma; 48% in the assay with MDA-MB-231 breast; -28.4% (active) in the assay on RXF 393 renal; 43.5% with SF-268 CNS. For the same molecule, the growth in the assay with SF-295 CNS is 19%; in the assay on SF-539 CNS, 1.29% (active); in the assay on UACC-257 melanoma, 52.8%; in the assay with M14 melanoma, 10.6%; in the assay with HCT-15 colon, 31.7%; with HT29 colon, 13.4%. The growth in the assay on SNB-75 CNS is 31.1%; with SNB-19 CNS, 28%; in the assay with U251 CNS it was 32.2%; in the assay on PC-3 prostate it was 50.7%; in the assay with SK-MEL-5 melanoma, 21.4%; in the assay with UACC-62 melanoma, 23.7%. The growth in the assay with SK-MEL-28 melanoma is 70.7%.
